# AI-2 QS mod: Vibrio harveyi AI-2 quorum sensing modulation. 300,000 tested, 0.4% active. Vibrio harveyi JMH597 AI-2 luminescence/OD600 ratio, 9 h; stronger effect = lower value; strain lacks LuxN and CqsS sensors; 0 = neutral-control median. activity change, % at 7.5 µM. AID 2094; in the data active means activity change below about -75%, passing the limit was not always enough;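 further: luminescence divided by OD600 gain over 9 h not by final OD600 alone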
# NR3A LBD binder: modulates the human NR3A ligand-binding domain | NR3A LBD differential scanning fluorimetry, Tm shift; 0% = protein alone, 100% = glycine-bound protein | Tm shift relative to glycine control, % at 25 µM | 340,000 tested, 2.5% active | AID 1259313;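 active means melting temperature shift of at least 10% of the positive control shift, at one fixed dose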
# Cardio protect: protects H9c2 cardiomyocytes from peroxide injury | protection from H2O2 cell death, % at 20 µM | AID 588492 | H2O2 injury protection, ATPLite, 2 h | 360,000 tested, 0.63% active;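 active means compounds giving at least 50% protection of heart cells from peroxide-induced death in the single-dose screen, raw or plate-pattern-corrected value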;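 further: 0% = DMSO wells with peroxide and 100% = DMSO wells without peroxide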
# Mot1-301 SUMO: SUMOylation pathway inhibition by Mot1-301 growth rescue; growth rescue, % at 18.8 µM; 320,000 tested, 1% active; AID 2716; S. cerevisiae Mot1-301 growth rescue, ATP luminescence, 38.5C; percent above DMSO median, 100 means doubled;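 active means every valid replicate shows activation above 250% relative to neutral control wells; inactive means the rest, any valid replicate at or below 250%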;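 further: OY570 slx delta 5 strain wells were the positive control but not used for scaling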
# AHR activator: human AHR activation; activation, % at 5 µM; AID 2796; AHR-responsive luciferase reporter cells, luminescence; 320,000 tested, 2.5% active; in the data active means activation above about 47%;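 further: 0% = vehicle wells and 100% = reference agonist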
# Target sequence (P35869 whole entry, looked up): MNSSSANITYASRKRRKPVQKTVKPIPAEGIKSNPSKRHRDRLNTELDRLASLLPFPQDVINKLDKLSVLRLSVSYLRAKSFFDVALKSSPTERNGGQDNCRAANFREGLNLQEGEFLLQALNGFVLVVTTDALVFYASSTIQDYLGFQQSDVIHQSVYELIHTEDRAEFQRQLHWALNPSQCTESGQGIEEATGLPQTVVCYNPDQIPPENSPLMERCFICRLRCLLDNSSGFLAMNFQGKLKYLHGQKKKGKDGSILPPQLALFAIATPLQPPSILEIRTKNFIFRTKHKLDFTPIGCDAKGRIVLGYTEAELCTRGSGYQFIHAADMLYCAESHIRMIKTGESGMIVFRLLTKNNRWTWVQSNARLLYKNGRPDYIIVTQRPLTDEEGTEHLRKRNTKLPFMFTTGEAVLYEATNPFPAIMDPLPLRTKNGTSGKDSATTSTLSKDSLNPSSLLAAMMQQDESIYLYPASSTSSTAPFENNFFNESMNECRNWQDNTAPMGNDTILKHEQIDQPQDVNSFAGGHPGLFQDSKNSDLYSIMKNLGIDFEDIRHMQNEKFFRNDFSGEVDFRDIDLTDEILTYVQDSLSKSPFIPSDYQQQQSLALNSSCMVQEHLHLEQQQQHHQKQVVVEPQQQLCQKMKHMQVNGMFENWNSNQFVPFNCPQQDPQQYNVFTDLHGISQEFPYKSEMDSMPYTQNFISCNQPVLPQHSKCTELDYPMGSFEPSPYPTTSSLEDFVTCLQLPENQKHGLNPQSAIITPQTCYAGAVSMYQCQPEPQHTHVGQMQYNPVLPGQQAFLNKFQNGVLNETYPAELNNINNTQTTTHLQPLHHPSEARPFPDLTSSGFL
# NTR1 ag: agonists of human neurotensin receptor NTR1. P30989. NTR1-U2OS beta-arrestin-GFP spot imaging, agonist mode. activation, % at 20 µM. 330,000 tested, 0.17% active. AID 493036;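 active means activation at or above 40% of the spot to cytoplasm intensity ratio, with at least 20 cells analyzed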;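 further: 0% = DMSO without peptide and 100% = 100 nM NTR1 peptide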
# AHR act confirm: human AHR activation, confirmation. shares compounds with AHR activator. human cells, AHR-responsive luciferase reporter, luminescence. AID 2845. activation, % at 9 µM. 2,300 tested, 87% active; in the data active means activation above about 49%;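 further: HepG2 hepatoma cells carrying a DRE-driven firefly luciferase reporter; 0% = vehicle wells and 100% = reference agonist wells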
# PXR counter: counter-screen for AHR activators: human PXR activators | shares compounds with AHR activator | cell-based PXR reporter, luciferase luminescence | activation, % at 11.6 µM | 2,300 tested, 88% active | AID 434939; in the data active means activation above about 11%;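 further: human hepatoma DPX-2 cells expressing full-length human PXR; 0% = DMSO and 100% = reference agonist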
# Starred values were filed as active, the others as inactive; / = no result given. The list is not random: actives were taken first. Their share in the collection is about 6.2%.
SMILES,AI-2 QS mod,NR3A LBD binder,Cardio protect,Mot1-301 SUMO,AHR activator,NTR1 ag,AHR act confirm,PXR counter
COc1ccc(NC(=O)c2ccc(Cl)nc2)cc1S(=O)(=O)N1CCOCC1,/,-4,1,-3,92*,-1,102*,21*
CCN(CC)S(=O)(=O)c1ccc(C(=O)Nc2cccc(C)c2)cc1,24,-36,0,-16,6,0,/,/
Cc1ccnc2ccc(-c3nc4ccccc4o3)cc12,/,1,2,35,87*,2,183*,54*
Cc1cccc(C(=O)N[C@H](C(=O)Nc2ncc(C)s2)C(C)C)c1,14,1,-2,64,104*,3,19,364*
O=C(Nc1cccc2nsnc12)c1ccc2c(c1)OCO2,21,2,23,-2,118*,4,127*,30*
CCCOc1ccccc1C(=O)N(Cc1cccc(Br)c1)C1CCS(=O)(=O)C1 (stereo not given),13,-2,1,-8,1,1,/,/
O=C(Nc1cccc(C(F)(F)F)c1)c1cncs1,5,-2,-2,5,42,-2,/,/
CC1=CCC2C(=O)N(c3ccc(C)c(Br)c3)C(=O)C2C1 (stereo not given),-13,-2,-7,-3,90*,6,3,87*
CN(CC(=O)Nc1ccc(F)cc1)C(=O)CN1C(=O)NC(CCc2ccccc2)C1=O (stereo not given),/,/,0,/,/,/,/,/
O=C1c2cccc3cccc(c23)C(=O)N1CCN1CCN(C(=S)Nc2ccccc2)CC1,13,-5,10,17,98*,1,101*,98*
C=CCn1c(SCC(=O)N2CCOCC2)nc2c([nH]c3ccccc32)c1=O,9,-3,4,-3,88*,0,92*,77*
O=C(Nc1ccc(OC(F)(F)F)cc1)c1ccc2nc[nH]c2c1,1,3,-5,-13,96*,1,137*,12*
O=C(NCc1ccccc1OC(F)(F)F)C1CCC(=O)N(C2CC2)C1 (stereo not given),3,1,-1,4,/,2,/,/
Oc1[nH]c2ccc(Br)cc2c1N=NC(=S)NCC1CCCO1 (stereo not given),19,-5,17,-12,104*,10,72*,23*
COc1ccccc1-c1noc(-c2cccs2)n1,19,0,-5,77,86*,2,144*,17*
N#Cc1c(N)nc2c(c1N)CC(=O)N2c1ccccc1-c1ccccc1,36,-1,-7,-6,7,0,/,/
COc1ccc(N(C(=O)c2ccco2)C(C(=O)NC2CCCC2)c2ccc(N3CCOCC3)cc2)c(OC)c1 (stereo not given),17,0,3,-17,-2,1,/,/
O=S(=O)(NCCC1=CCCCC1)c1cccc2nsnc12,22,0,-3,/,/,/,/,/
O=[N+]([O-])c1cnc(Nc2ccc(Cl)cn2)c([N+](=O)[O-])c1,20,0,-3,-11,139*,2,80*,/
COc1ccc(OCC(=O)Nc2cc3oc4ccccc4c3cc2OC)cc1,11,-11,-2,255,4,18,/,/
Cc1nc(-c2ccccn2)sc1C(=O)Nc1ccc(F)cc1F,-3,0,1,-10,95*,2,44,26*
Cc1cccc(Nc2nc(-c3ccc(F)cc3)cs2)n1,/,-1,-2,-4,79*,26,111*,10*
Cc1ccc(S(=O)(=O)N2CCC[C@H]2C(=O)NCc2ccccc2Cl)cc1,/,-2,-4,11,0,0,/,/
Cc1nc(/N=C\N(C)C)sc1C(=O)Nc1ccccc1,27,-2,-2,-15,108*,-1,130*,11*
Cc1cc(C)c2[nH]c(O)c(N=NC(=S)NCC3CCCO3)c2c1 (stereo not given),17,1,7,16,124*,1,100*,114*
SMILES,AI-2 QS mod,NR3A LBD binder,Cardio protect,Mot1-301 SUMO,AHR activator,NTR1 ag,AHR act confirm,PXR counter
c1ccc2c(c1)CCN(c1nc3ccccc3n3cnnc13)C2,35,-5,58*,172,86*,14,66*,19*
CN(CC(=O)Nc1ccc(Cl)cc1F)C1=NS(=O)(=O)c2ccccc21,/,1,2,-6,2,1,/,/
O=C(Nc1cccc(Cl)c1)N1CCc2ccccc2C1,-9,-1,-15,8,114*,0,118*,30*
CC(=O)c1c(OCC(=O)O)ccc2c(C)cc(=O)oc12,21,-15,-1,8,1,3,/,/
O=c1c2ccccc2sc2ccccc12,/,1,-2,/,/,/,/,/
COc1ccc2[nH]c(=O)c(CN(Cc3cccnc3)C(=O)Nc3ccccc3)cc2c1,12,2,30,7,-4,2,/,/
CCCOc1ccccc1NC(=O)c1ccc(N)cc1,10,3,0,-22,101*,0,117*,47*
O=C(Nc1ccccc1C(=O)N/N=C/c1ccncc1)c1ccccc1,12,2,-11,-36,101*,0,41,37*
O=C(O)/C=C/c1cnc2ccccc2n1,21,-1,-2,17,5,0,/,/
COc1cccc(CN2CC(C(=O)NCCc3cn4cccnc4n3)CCC2=O)c1 (stereo not given),/,/,-4,/,/,/,/,/
Cc1nn(C)c(C(=O)Nc2ccc(Br)cc2F)c1Br,8,-10,-6,154,88*,0,110*,12*
CN(C)C(CNc1ccc(S(C)(=O)=O)cc1[N+](=O)[O-])Cc1ccccc1 (stereo not given),3,-1,-2,96,-1,0,/,/
Cn1c(-c2ccc3ccccc3n2)nc2cnccc21,14,-4,-15,6,89*,1,119*,23*
CCNc1ncnc2c1cnn2C1CCCO1 (stereo not given),/,-3,-6,/,/,/,/,/
COC(=O)CN(C)C(=O)c1ccc(OC2CCN(S(=O)(=O)N(C)C)CC2)cc1,3,0,-1,13,0,1,/,/
Clc1ccc(-c2n[nH]c3c2CCC3)cc1Cl,35,-4,-13,4,100*,2,99*,21*
COc1ccc(CN2CCCC(C(=O)Nc3cccc(-n4cnnn4)c3)C2)c(C)c1C (stereo not given),20,-3,7,-17,0,2,/,/
